Experimental data published in PubChem BioAssay (NCI).
“And” between values parts separate entries of the source, which are not always exact repeats. Equal entries are not always repeated. This is part of a sample that, as a whole, favours compounds with a hit. Of some 83,000 tested, about 20% had one in any assay.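 Plates (96-well) were seeded with cells, treated with compound at one concentration, and incubated for 48 hours before percent growth was determined.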 Values without a mark were called inactive. The source made the active and inactive calls. How the source made its calls: active means growth percent below 10; inactive means the rest.

Legend:
Experiment in all cases: NCI-60 one-dose screen, 48 h (100 = growth as untreated, 0 = no growth, -100 = all killed)
Conditions in all cases: 10 µM unless noted
NCI-H23 lung = test system: NCI-H23 lung
NCI-H226 lung = test system: NCI-H226 lung
NCI-H322M lung = test system: NCI-H322M lung
HOP-62 NSCLC = test system: HOP-62 NSCLC
NCI-H460 lung = test system: NCI-H460 lung
HOP-92 NSCLC = test system: HOP-92 NSCLC
NCI-H522 lung = test system: NCI-H522 lung
A549/ATCC NSCLC = test system: A549/ATCC NSCLC
786-0 renal = test system: 786-0 renal
COLO 205 colon = test system: COLO 205 colon
DU-145 prostate = test system: DU-145 prostate
K-562 leukemia = test system: K-562 leukemia
MALME-3M melanoma = test system: MALME-3M melanoma
MDA-MB-231 breast = test system: MDA-MB-231 breast
RXF 393 renal = test system: RXF 393 renal
SF-268 CNS = test system: SF-268 CNS
SF-295 CNS = test system: SF-295 CNS
SF-539 CNS = test system: SF-539 CNS
UACC-257 melanoma = test system: UACC-257 melanoma
M14 melanoma = test system: M14 melanoma

| Structure (SMILES) | growth (NCI-H23 lung) | growth (NCI-H226 lung) | growth (NCI-H322M lung) | growth (HOP-62 NSCLC) | growth (NCI-H460 lung) | growth (HOP-92 NSCLC) | growth (NCI-H522 lung) | growth (A549/ATCC NSCLC) | growth (786-0 renal) | growth (COLO 205 colon) | growth (DU-145 prostate) | growth (K-562 leukemia) | growth (MALME-3M melanoma) | growth (MDA-MB-231 breast) | growth (RXF 393 renal) | growth (SF-268 CNS) | growth (SF-295 CNS) | growth (SF-539 CNS) | growth (UACC-257 melanoma) | growth (M14 melanoma) |
| --- | --- | --- | --- | --- | --- | --- | --- | --- | --- | --- | --- | --- | --- | --- | --- | --- | --- | --- | --- | --- |
| COC1/C=C/OC2(C)Oc3c(C)c(O)c4c(O)c(c(C=NOC(c5ccccc5)c5ccccc5)c(O)c4c3C2=O)NC(=O)/C(C)=C/C=C/C(C)C(O)C(C)C(O)C(C)C(OC(C)=O)C1C (stereo not given) | 21.8% | 20.3% | 47.4% | -89.5% (active) | 2.85% (active) | -8.12% (active) | 13% | 16.3% | 12.2% | -88.2% (active) | 37.9% | 17.1% | 23.5% | 8.78% (active) | -3.93% (active) | 44.2% | 1.59% (active) | 31.3% | 12.2% | 23.2% |
| COC1=CC(c2ccc[nH]2)=N/C1=C\c1[nH]c(C)c(C(=O)Oc2ccccc2)c1C | -32.9% (active) | -39.8% (active) | -13.1% (active) | -22.2% (active) | -31.2% (active) | -35.4% (active) | -64% (active) | -44.1% (active) | -44.1% (active) | -81.4% (active) | 9.64% (active) | 8.48% (active) | -79.6% (active) | -69.2% (active) | -9.71% (active) | 14.9% | -74.9% (active) | -74.6% (active) | -54.9% (active) | -59.2% (active) |
| CCCO/N=C/c1ccccn1 | 105% and 96.6% | 99.2% and 100% | 112% | 104% and 88.2% | 105% and 109% | 105% | 94.8% and 87.3% | 97.5% and 104% | 107% and 101% | 112% and 108% | 102% and 111% | 99.5% and 103% | 110% and 105% | 103% and 111% | 112% and 122% | 96.4% and 104% | 131% and 95.3% | 110% and 95% | 102% and 96.8% | 105% and 103% |
| NC(=O)c1c(NC(=O)/C=C/c2cccs2)sc2c1CCC(=O)C2 | 17.4% | 68.5% | 101% | 87.3% | 58% | 42.4% | -4.08% (active) | 74.9% | 70.2% | 55.5% | 81.6% | 14.3% | 75.1% | 24.6% | 26.9% | 22.5% | 80.9% | 16.3% | 70.7% | 24.8% |
| CN(Cc1ccccc1)c1nc(Cl)c(C2CC(c3ccc4c(c3)OCO4)=NN2c2cc(Cl)cc(Cl)c2)s1 (stereo not given) | 96.2% | 102% | 99.9% | 89.2% | 103% | 99% | 94.2% | 90.7% | 90% | 93.6% | 101% | 90.2% | 95% | 101% | 109% | 94.8% | 93.8% | 103% | 106% | 99.5% |
| CCCc1cc(C(N)=S)ccn1 | 108% | 100% | 101% | 106% | 111% | 95.1% | 93.6% | 103% | 95.6% | 107% | 109% | 95.3% | 93.7% | 115% | 111% | 114% | 99.1% | 100% | 112% | 102% |
| Cc1oc2c(Cc3ccc(NC(=O)c4ccc(Cl)cc4)cc3)ncnc2c1C(=O)NO | 97.2% | 86.4% | 93.1% | 101% | 97.3% | 125% | 70.7% | 88.5% | 95% | 107% | 105% | 78.3% | 93.9% | 108% | 97.6% | 97.6% | 95.3% | 104% | 84% | 99.6% |
| COc1ccc(-c2ccc(-c3ccc(C(=N)N)cn3)s2)cc1Cl | -57.5% (active) | 88.1% | -97.1% (active) | -50.5% (active) | -93% (active) | -76.8% (active) | -44.2% (active) | -58.2% (active) | -61.3% (active) | -51.7% (active) | -47% (active) | -47.8% (active) | -88% (active) | -77.9% (active) | 64.5% | -30.5% (active) | -80.9% (active) | -93.5% (active) | -60.8% (active) | -81.7% (active) |
| Nc1ncnc2c1C(c1ccc([N+](=O)[O-])cc1)c1sc3c(F)cccc3c1O2 (stereo not given) | 86.8% | 62.9% | 93.6% | 116% | 89.4% | 107% | 84.3% | 99.9% | 103% | 109% | 93.1% | 83.4% | 104% | 84.4% | 101% | 98.7% | 106% | 96% | 121% | 112% |
| COc1ccc(CN2CCc3c(Cl)nc(N)nc3C2=O)c(OC)c1 | -62.1% [100 µM] (active) | 5.05% [100 µM] (active) | 14.9% [100 µM] | 40% [100 µM] | 1.6% [100 µM] (active) | -15.2% [100 µM] (active) | 15.7% [100 µM] | 35.4% [100 µM] | 19.6% [100 µM] | -48.6% [100 µM] (active) | 20.8% [100 µM] | 14.8% [100 µM] | 27.8% [100 µM] | 6.36% [100 µM] (active) | -20.2% [100 µM] (active) | -22.4% [100 µM] (active) | 41.6% [100 µM] | -25.3% [100 µM] (active) | 25.5% [100 µM] | -70.8% [100 µM] (active) |
| C=CCN1C=CC(=O)[C@H](O[Si](C)(C)C(C)(C)C)[C@@H]1/C=C/c1ccccc1 | -71.6% [100 µM] (active) | -65.3% [100 µM] (active) | -59.2% [100 µM] (active) | -88.9% [100 µM] (active) | -49.3% [100 µM] (active) | -89.7% [100 µM] (active) | -39.1% [100 µM] (active) | -40.4% [100 µM] (active) | -88.2% [100 µM] (active) | -64% [100 µM] (active) | -59.1% [100 µM] (active) | 4.18% [100 µM] (active) | -57.5% [100 µM] (active) | -68.3% [100 µM] (active) | -45.5% [100 µM] (active) | -58.2% [100 µM] (active) | -66.7% [100 µM] (active) | -82.7% [100 µM] (active) | -75.9% [100 µM] (active) | -78.6% [100 µM] (active) |
| O=C1OCC2=C1C(c1cccc(C(F)(F)F)c1)c1cc3c(cc1N2CCO)OCCO3 (stereo not given) | 28.5% | 52.3% | 51.3% | 23.5% | 7.21% (active) | 63.3% | 7.2% (active) | 16.3% | 25.5% | -17.7% (active) | 16% | 9.6% (active) | 49.5% | 37.6% | 10.9% | 38.8% | 0.743% (active) | -8.3% (active) | 65.3% | -6.89% (active) |
| O=C(Cn1cc(CN2CCN(c3ccnc4cc(Cl)ccc34)CC2)nn1)Nc1cccc([N+](=O)[O-])c1 | 99.1% | 86.3% | 91.9% | 71.9% | 98% | 71.4% | 71.7% | 84.8% | 88% | 101% | 100% | 68.8% | 102% | 64.8% | 77.2% | 84.6% | 100% | 88.7% | 98.3% | 103% |
| O=S(=O)(Nc1ccc(F)cc1)c1ccc(-c2cnc(C3CC3)o2)cc1 | 42% | 63.9% | 52.8% | 34.7% | 15.8% | 50.5% | 0.0519% (active) | 37.8% | 38.5% | 20.2% | 34% | 11.9% | 46% | 49.7% | 25.9% | 45.5% | 30.2% | 19.4% | 43.4% | 12.2% |
